In the library only some 4.8% were active in any assay of this set; here they are far more common.
ATXN2 expr inh = Primary qHTS for Inhibitors of ATXN expression. HEK-293 ATXN2-luciferase reporter, luminescence, 24 h. Potency, µM (doses to about 57 µM), without a hit: at the highest dose activity change, negative = inhibition, actives largely listed as inhibitors. hit rate 0.72% among 360,000. AID 1745845, 2022; note: potency is the fitted concentration of half-maximal effect; % is set by controls: 0 for no effect and ±100 for the full control effect; nearly all actives have a fitted effect of over 55% in size
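qHTS (up to 57 uM final) was run with 24 h compound exposure of reporter cells at 37 °C. Each well was multiplexed: SteadyGlo luminescence measured ATXN2-luciferase expression after a fluorogenic Gly-Phe-AFC viability readout (25 uM final).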
IL-1B inflam inh = qHTS for Inhibitors of Inflammasome Signaling: IL-1-beta AlphaLISA Primary Screen | hit rate 4.7% among 360,000 | activity change, % at 57.5 µM | THP-1 LPS/ATP IL-1B secretion, AlphaLISA, 16 h; hits give low values; in the data active = activity change below about -50%; inconclusive = mostly about -30% to -49%; note: % is set by controls: 0 for no effect and ±100 for the full control effect
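Secreted IL-1B measured by AlphaLISA bead assay after 16 h compound exposure of THP-1 cells; compounds (final up to 57.5 uM) added 1 h before LPS (250 ng/mL) and ATP (1.25 mM) stimulation; lower signal means less secretion.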
S2 tox = Viability Counterscreen for Primary qHTS for Inhibitors of ATXN expression; hit rate 0.49% among 400,000; Potency, µM (titrated, usually from 56.7 µM), actives largely listed as cytotoxic; AID 651635, 2014; S2 cells (HEK-293 line with an ATXN2-luciferase reporter) viability, CellTiter-Fluor protease fluorescence, 24 h; note: potency is the fitted concentration of half-maximal effect; nearly all actives have a fitted effect of over 40% in size
USP1-UAF1 inh = Inhibitors of USP1/UAF1: Primary Screen. recombinant USP1/UAF1, Ub-Rhodamine cleavage fluorescence. Potency, µM (top dose mostly 57.1 µM), inactives show top-dose activity change, negative = inhibition, actives largely listed as inhibitors. hit rate 0.23% among 390,000. AID 743255, 2014; note: potency is the fitted concentration of half-maximal effect; % is set by controls: 0 for no effect and ±100 for the full control effect; nearly all actives have a fitted effect of over 60% in size
Target sequence (O94782 whole entry, looked up): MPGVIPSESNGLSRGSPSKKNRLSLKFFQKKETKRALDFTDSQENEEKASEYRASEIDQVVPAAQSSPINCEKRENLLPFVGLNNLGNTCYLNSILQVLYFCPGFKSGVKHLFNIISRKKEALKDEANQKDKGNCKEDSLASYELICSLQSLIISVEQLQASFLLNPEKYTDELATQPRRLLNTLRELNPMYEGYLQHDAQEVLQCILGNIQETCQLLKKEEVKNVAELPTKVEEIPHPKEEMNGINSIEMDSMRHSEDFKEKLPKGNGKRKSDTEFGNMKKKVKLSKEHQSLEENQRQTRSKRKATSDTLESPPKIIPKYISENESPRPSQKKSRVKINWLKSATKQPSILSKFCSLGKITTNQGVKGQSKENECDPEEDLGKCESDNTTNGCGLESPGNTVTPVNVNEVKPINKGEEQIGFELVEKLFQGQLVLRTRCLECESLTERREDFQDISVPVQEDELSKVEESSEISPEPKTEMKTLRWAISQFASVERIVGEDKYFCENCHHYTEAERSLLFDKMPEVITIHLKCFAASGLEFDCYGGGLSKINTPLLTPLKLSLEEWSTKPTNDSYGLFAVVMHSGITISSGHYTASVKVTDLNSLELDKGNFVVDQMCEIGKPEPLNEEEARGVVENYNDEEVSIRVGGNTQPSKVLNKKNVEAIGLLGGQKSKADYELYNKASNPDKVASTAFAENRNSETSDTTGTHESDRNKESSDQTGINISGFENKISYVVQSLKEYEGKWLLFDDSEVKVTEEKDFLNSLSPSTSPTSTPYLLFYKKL
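In this screen, compounds sit with the deubiquitinase complex (1nM) for 15 min at room temperature before Ub-Rho is added at 150nM final. Fluorescence rise is then followed for 6 reads every 60 seconds.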
USP2a block = qHTS Assay for Inhibitors of Ubiquitin-specific Protease USP2a Using CHOP2 as the Reporter; USP2 core, Ub-CHOP2 coupled fluorogenic reporter, 485/531; AID 463254, 2010; Potency, µM (series often up to 38.3 µM), for the others: at the highest dose activity change, negative = inhibition, actives largely listed as inhibitors; hit rate 0.01% among 330,000; Ubiquitin carboxyl-terminal hydrolase 2 (Homo sapiens), O75604;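 note: potency is the fitted concentration of half-maximal effect; plate controls were DMSO wells for no effect and full inhibition by NEM control for full effect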
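USP2 core (10nM final) preincubated 30min RT with compound in 20mM Tris-HCl pH 8.0, 2mM CaCl2, 2mM beta-mercaptoethanol, 0.05% CHAPS; 25nM Ub-CHOP2 plus 25nM reporter substrate added, fluorescence (Ex485/Em531) read after 60min.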
Active calls of the source: *; i = inactive; ? = inconclusive; . = no result given; [ ] = dose if it differs, or a comment. Unless noted, calls come from the whole dose curve; as a rule, active = well fitted curve in the direction sought with a large enough effect; inconclusive = small, poorly fitted or top-dose-only effect, or another doubt; inactive = no such curve, though single readings can be large; an effect the other way counts as inactive or inconclusive.

SMILES | ATXN2 expr inh | IL-1B inflam inh | S2 tox | USP1-UAF1 inh | USP2a block
COc1ccc(C2CC(c3ccccc3)Nc3nc(NC(=O)c4cccs4)nn32)cc1 (stereo not given) | -1.2% | -17.6 | i | 4.7% | -3.6%
CCOC(=O)c1sc(SCC(=O)Nc2ccc(N(C)C)cc2)nc1N | -17.9% | -66.6* | i | -19.8% | -1.0%
CCN(CC)CCN(C(=O)CCS(=O)(=O)c1ccccc1)c1nc2c(C)cc(C)cc2s1 | -36.7% | -90.0* | . | -20.5% | 1.3%
CSc1ccc(C(=O)/C=C/c2ccc(N)cc2)cc1 | 112.2% | -99.4* | i | -24.2% | 0.6%
COC(=O)c1ccc(COc2ccccc2/C=C(\C#N)C(=O)Nc2c(C)cccc2C)cc1 | -23.2% | -79.4* | i | -18.1% | 0.6%
Cc1cccc2cc(C#N)c(SCCN3CCCCC3)nc12 | 25.1µM* | -59.0* | i | -9.3% | .
Oc1ccccc1CNCC12CC3CC(CC(C3)C1)C2 | 9.3% | -86.6* | i | -11.9% | 0.8%
O=C(C[n+]1ccc(/C=C/c2ccccc2)cc1)c1ccc2c(c1)OCCO2 | -12.0% | -94.3* | i | -21.2% | -7.8%
CC1(C)CC(=O)C(C(c2cc([N+](=O)[O-])ccc2Cl)C2C(=O)CC(C)(C)CC2=O)C(=O)C1 | 12.2% | 41.0 | ? | -10.3% | .
COC(=O)c1cc(CNC(=O)c2ccc(N3CCCC3)c([N+](=O)[O-])c2)ccc1OC | 8.1% | -9.1 | i | ? | -0.9%
CN(C)c1ccc(NC(=O)CSc2nc(N)c(C(=O)Nc3ccc(N(C)C)cc3)s2)cc1 | 18.0% | ? | i | -22.1% | 1.3%
CCC(=O)N1CCc2cc(Br)cc(S(=O)(=O)N3CCN(c4cccc(Cl)c4)CC3)c21 | -2.0% | . | i | -6.8% | .
CCCC(=O)NC(c1ccc(Cl)cc1)c1ccc2cccnc2c1O (stereo not given) | 7.08µM* | 108.3 | ? | -19.4% | 3.4%
Cc1ccc(S(=O)(=O)CCC(=O)N(CCN2CCOCC2)c2nc3ccccc3s2)cc1 | 8.3% | -2.8 | i | -10.8% | 2.0%
Cc1cc(N2CCN(C(C(=O)NC3CCCC3)c3ccc(F)cc3)CC2)c2ccccc2n1 (stereo not given) | . | -2.2 | . | . | .
O=C(c1cnc(N2CCN(c3ncccn3)CC2)c2ccccc12)N1CCN(c2ccccn2)CC1 | -14.5% | -66.4* | i | -7.3% | -2.1%
CCC(/C=C1\Sc2ccc(OC)cc2N1CC)=C\c1sc2ccc(OC)cc2[n+]1CCCS(=O)(=O)[O-] | ? | ? | 22.4µM* | -17.0% | -3.2%
O=C1c2ccccc2C(=O)c2c1ccc(C(=O)N1CCCCC1)c2NCCO | -14.4% | -7.3 | ? | -17.8% | -0.5%
C=CCC[C@H](Cc1ccc(F)cc1)C(=O)OC[C@H](Cc1c[nH]c2ccccc12)NC(=O)[C@H](CC=C)CC(=O)NCCO | ? | ? | ? | -19.0% | -9.0%
Cc1ccc(S(=O)(=O)c2nc(S(C)(=O)=O)sc2N2CCN(C)CC2)cc1 | -1.2% | ? | i | -23.9% | 0.6%
CC(C)(C)c1cnc(CSc2cnc(NC(=O)C3CCNCC3)s2)o1 | 0.306µM* | . | . | . | .
Cc1ccc(C(=O)N(Cc2cc3cccc(C)c3nc2N(C)C)CC2CCCO2)cc1 (stereo not given) | . | . | i | . | .
COC(=O)c1ccc(COc2ccccc2/C=C/C(=O)c2ccc(OCC(=O)O)cc2)cc1 | -8.7% | -93.5* | i | -22.7% | 2.3%
CCOC(=O)/C=C/C(=O)Nc1ccc(S(=O)(=O)N(C)c2ccccc2)cc1 | ? | -109.8* | i | -8.0% | -0.1%
CN(C)CCC1(C2=CCCC2)CC/C(=C/c2ccc(Cl)cc2)C1=O (stereo not given) | ? | -111.4* | ? | -16.8% | .
SMILES | ATXN2 expr inh | IL-1B inflam inh | S2 tox | USP1-UAF1 inh | USP2a block
COc1ccc(C(=O)C[C@@H]2OC[C@H](Cc3ccccc3)N2S(=O)(=O)c2ccc(C)cc2)cc1OC | . | -4.6 | . | . | .
Cc1ccc(Sc2c(C)[nH]n(C(C)(C)C)c2=O)cc1 | -11.3% | 1.1 | i | -2.5% | 4.2%
O=C(Cc1cccs1)N1CCN=C1SCc1cccc(F)c1 | . | -19.8 | i | -10.2% | 2.4%
OC1CCN(Cc2cccc(Oc3ccccc3)c2)CC1 | 5.4% | 0.0 | i | -2.0% | 1.0%
CCC1CN(Cc2c(C)nc3sccn23)Cc2cc(OC)ccc2O1 (stereo not given) | . | . | i | . | .
COc1ccc(C(=O)N2CCN(Cc3ccccc3)CC2)cc1[N+](=O)[O-] | . | -5.9 | i | 1.9% | -0.2%
COc1ccc(NS(=O)(=O)c2ccc(C(=O)N3CCCCCC3)cc2)cc1 | ? | -51.5* | ? | -2.1% | 2.3%
COc1ccc(O)c(/C=N/NC(=O)c2ccc(N3CCCC3=O)cc2)c1 | 25.1µM* | 13.4 | i | -23.9% | -1.5%
CCO[C@H]1[C@H](NC(=O)c2cccnc2)c2ccccc2C12CCN(C(=O)c1cc(C)n(C)n1)CC2 | . | . | i | . | .
C[C@H]1O[C@@H](O[C@H]2[C@@H](O)C[C@H](O[C@H]3[C@@H](O)C[C@H](O[C@H]4CC[C@@]5(C)[C@H](CC[C@@H]6[C@@H]5C[C@@H](O)[C@]5(C)[C@@H](C7=CC(=O)OC7)CC[C@]65O)C4)O[C@@H]3C)O[C@@H]2C)C[C@H](O)[C@@H]1O | 0.316µM* | -62.7* | ? | -9.6% | 2.3%
O=C(Nc1cccc(Cl)c1)C1CCCN(S(=O)(=O)c2ccc(F)cc2)C1 (stereo not given) | -20.2% | -51.2* | i | -13.7% | -22.7%
Cc1ccc(NC(=O)N2CCc3cc(S(=O)(=O)N4CCC(C)CC4)ccc32)cc1C | . | . | . | -16.6% | .
CCCCS(=O)(=O)N[C@@H](Cc1ccc(OCCCCC2CCNCC2)cc1)C(=O)O | 2.1% | . | i | . | .
CC(=O)N1CCN(C2=Nc3cccc4cccc2c34)CC1 | -4.5% | -65.8* | i | -23.1% | 0.6%
COc1ccccc1-c1c(C(F)(F)F)oc2c(CN3CCCCC3C)c(O)ccc2c1=O (stereo not given) | -5.0% | . | i | -7.7% | .
COc1cc2c(cc1OC)CN(c1ccc3ccccc3n1)CC2 | -7.4% | -88.9* | i | ? | -7.6%
Cc1ccc(-c2nnc(OCc3cccnc3)c3ccccc23)cc1 | -15.2% | -82.6* | ? | -20.4% | 2.5%
CN1CCN(c2nnc(-c3ccc(F)cc3)c3ccccc23)CC1 | -23.5% | -29.7 | ? | -18.4% | 1.1%
COc1ccc(C(O)(CCC(C)C)C(CN2CCOCC2)c2ccccc2)cc1 (stereo not given) | -19.1% | ? | i | ? | -2.1%
O=C(Nc1ccc(Oc2ccc(NC(=O)Nc3ccc([N+](=O)[O-])cc3)cc2)cc1)Nc1ccc([N+](=O)[O-])cc1 | ? | -87.6* | i | -15.2% | 11.5%
CN(C)CCOc1ccc(-c2c(-c3ccsc3)sc3ccccc23)cc1 | ? | -60.2* | ? | -18.7% | 2.2%
O=C(NCc1ccccc1F)C1CCN(c2nnc(-n3cccc3)s2)CC1 | 25.5% | . | i | -6.7% | .
O=c1cc(N/N=C/c2ccccc2)[nH]c(=O)[nH]1 | ? | -99.1* | ? | ? | .

Source: PubChem
